From PubChem
MsrA act – activators of bovine methionine sulfoxide reductase A; purified bovine MsrA, absorbance read-out; 0.3% of 360,000 active; activation, % at 10.6 µM; in the data active = activation above about 7.5%
GC-B act – GC-B (human) receptor activation | 0.11% of 370,000 active | HEK293-GC-B cells, CNP EC30, cGMP TR-FRET; 0% at EC30 CNP, 100% saturating CNP | AID 1920062 | activation, % at 10 µM;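 active = activation at 10 µM reaching about 35% in either raw or pattern-adjusted values, limit read from the data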
GC-A act – GC-A (human) enzyme activation | P16066 | HEK293 GC-A cells, cGMP TR-FRET, EC30 ANP; 0% at EC30 ANP, 100% saturating ANP | activation, % at 10 µM | 0.14% of 370,000 active | AID 1671463; in the data active = activation above about 40%
HTR2A ag – agonists of mouse serotonin 5-HT2A receptor (HTR2A) | CHO-K1 mHTR2A beta-arrestin complementation, luminescence; percent of 30 µM serotonin response | activation, % at 7.6 µM | 0.66% of 360,000 active;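 active = activation above a run cutoff, the mean activation of all tested compounds plus 3 SD, cut at about 14% in these data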
MsrA inh – inhibitors of bovine MsrA. purified bovine MsrA, absorbance read-out. inhibition, % at 15.5 µM. 0.75% of 360,000 active. AID 651718; in the data active = inhibition above about 4.5%
OPRM1 ag – OPRM1 agonism in mouse HTR2A counterscreen. U2OS OPRM1 beta-arrestin PathHunter, luminescence; DMSO 0%, DAMGO 9.3 µM 100%. activation, % at 9.3 µM. shares compounds with HTR2A ag. 5.3% of 2,300 active;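 active = mean activation above the mean of DMSO-only wells plus 3 SD, cut at about 0.5% in these data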
m5-HT2A ag conf – confirmation of mouse HTR2A serotonin receptor agonists | shares compounds with HTR2A ag | CHO-K1 PathHunter beta-arrestin recruitment, luminescence; DMSO 0%, 30 µM serotonin 100% | activation, % at 7.6 µM | 19% of 2,300 active | AID 624381;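 active = mean activation across triplicates above the hit threshold derived in the original primary screen, cut at about 15% in these data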
Of the large screens only hits and unclear results are named; the others gave an inactive call (follow-up assays come after a bar, where shown); ! = a repeat was not active. Hits are enriched below; roughly 1.8% of the tested compounds scored in any of these assays.

C=C(C)c1cccc(C(C)(C)NC(=O)Nc2ccc(OC)nc2)c1	HTR2A ag 44.9 | OPRM1 ag inactive | m5-HT2A ag conf 16.4
O=C(c1ccco1)N1CCN(CCCCN2C(=O)c3ccccc3C2=O)CC1	HTR2A ag 17.1 | OPRM1 ag inactive | m5-HT2A ag conf 54.4
COc1ccc(S[C@]2(C(=O)N(C)C)CC(=O)N(c3ccc(Cl)cc3)[C@@H]2c2ccc(OC)cc2)cc1	none (no result: MsrA act, HTR2A ag, MsrA inh)
O=C(NC1CCCCC1)C(c1ccncc1)n1c(=O)c(-c2cc3ccccc3[nH]2)nc2ccccc21 (stereo not given)	HTR2A ag 16 (no result: MsrA act) | OPRM1 ag inactive | m5-HT2A ag conf inactive
CC(C)C(=O)Nc1cccc(-c2nc3ncccc3o2)c1	HTR2A ag 25.6 | OPRM1 ag inactive | m5-HT2A ag conf inactive
CC(C)c1c(C(=O)N/N=C/c2ccco2)nnn1-c1nonc1N	none
Cc1cccc(C2CN(C)CCc3c2cc(O)c(O)c3Cl)c1 (stereo not given)	HTR2A ag 22 | OPRM1 ag inactive | m5-HT2A ag conf 34
CC(C)N1C(=O)CCC1C(=O)NCc1cccs1 (stereo not given)	HTR2A ag 23 | OPRM1 ag inactive | m5-HT2A ag conf inactive
S=c1[nH]nc(CSCc2ccccc2Cl)n1C1CCCCC1	HTR2A ag 29 | OPRM1 ag inactive | m5-HT2A ag conf inactive
CCCCNC(=O)C[C@H]1C(=O)N(Cc2ccc(OC)cc2)C2=CCCCC[C@@]21C(=O)OC	none (no result: MsrA act, HTR2A ag, MsrA inh)
COc1cccc(C=Nc2ccc(N3CCOCC3)cc2)c1O	none
O=C(Nc1cccnc1)c1cc(-c2ccco2)on1	HTR2A ag 20 | OPRM1 ag inactive | m5-HT2A ag conf inactive
O=C(C[C@@H]1C/C=C\CCCC(=O)OC[C@@H]2CCCN2C1=O)NCCO	none
CC(=O)Nc1ncc(Sc2ccc([N+](=O)[O-])cc2)s1	HTR2A ag 20 | OPRM1 ag inactive | m5-HT2A ag conf inactive
Cc1ccc(-c2cc(-c3nnc(SCc4cccc5ccccc45)n3N)[nH]n2)cc1	none (no result: MsrA act, HTR2A ag, MsrA inh)
CC[C@H](CCCc1ccccc1OC)CCS(=O)(=O)N(C)C	none (no result: MsrA act, HTR2A ag, MsrA inh)
CCOC(=O)CN1CCS(=O)(=O)CC1	HTR2A ag 16 | OPRM1 ag inactive | m5-HT2A ag conf inactive
CCCc1ccc(C(=O)CN2C(=O)C(=O)N(C3CCCC3)C2=O)cc1	HTR2A ag 18.5 | OPRM1 ag 1.3 | m5-HT2A ag conf inactive
CCOC(=O)C(C(=O)Nc1cccc(C)n1)C1CCCCC1 (stereo not given)	HTR2A ag 14.4 | OPRM1 ag inactive | m5-HT2A ag conf inactive
CCc1nnc(NC(=O)c2cc(S(=O)(=O)N3CCOCC3)ccc2N2CCCCC2)s1	none
C=C(C)c1cccc(C(C)(C)NC(=O)Nc2cc(C)ccn2)c1	HTR2A ag 35.2 | OPRM1 ag inactive | m5-HT2A ag conf 30.1
Oc1ccc(C2CNCCc3c2cc(O)c(O)c3Cl)cc1 (stereo not given)	HTR2A ag 34! | OPRM1 ag inactive | m5-HT2A ag conf 145
COc1cccc(OC(C)CCN2CCC(C(O)(c3ccccc3)c3ccccc3)CC2)c1 (stereo not given)	none (no result: MsrA act, HTR2A ag, MsrA inh)
COc1ccccc1NS(=O)(=O)c1ccc(C)c(C(=O)NCC(c2cccs2)N2CCOCC2)c1 (stereo not given)	HTR2A ag 19.0 | OPRM1 ag inactive | m5-HT2A ag conf inactive
CCNc1nc(SCC(=O)OC)nc(N2CCOCC2)n1	none
COC(=O)C1=C(C)N(Cc2ccc(Cl)cc2)C(=S)NC1c1cccc(OC)c1 (stereo not given)	none (no result: MsrA act, HTR2A ag)
O=C(Oc1ccc2c(-c3ccccc3)cc(=O)oc2c1)c1cccs1	none
Cc1ccc(-c2cc(C(=O)NCc3ccco3)c3ccccc3n2)s1	HTR2A ag 15.5 | OPRM1 ag inactive | m5-HT2A ag conf inactive
CC(C)(C)Nc1nc2ccc([N+](=O)[O-])cc2o1	HTR2A ag 15 | OPRM1 ag inactive | m5-HT2A ag conf inactive
Cc1ccc(/C=N/Nc2ccc(Cl)nn2)cc1	none
O=C(NCC(c1ccco1)N1CCN(c2ccccc2F)CC1)c1cccs1 (stereo not given)	none
Cc1cc(N2CCN(C(=O)OC(C)(C)C)C[C@H]2C)ccc1Br	none (no result: MsrA act, HTR2A ag)
Cc1cc(C)cc(Cn2cc(CN3CC(N4CCN(Cc5ccccc5F)CC4)CS3(=O)=O)nn2)c1 (stereo not given)	HTR2A ag 14.9 | OPRM1 ag inactive | m5-HT2A ag conf inactive
CCCCN1C(=O)N2Cc3cc(OC)ccc3C2CS1(=O)=O (stereo not given)	none (no result: MsrA act, HTR2A ag, MsrA inh)
O=S(=O)(c1cccs1)N1CCC(c2cn3ccccc3n2)CC1	none (no result: MsrA act, HTR2A ag, MsrA inh)
O=C(Nc1ccccc1F)c1ccc(CN2CCN(c3ccccc3)CC2)cc1	HTR2A ag 20 | OPRM1 ag 0.8 | m5-HT2A ag conf 95
O=C(COC(=O)c1ccccc1O)Nc1cccc(S(=O)(=O)NC2=NCCCCC2)c1	none
Cc1ccc(CN2C(C(=O)NC3CCCC3)CSCCS2(=O)=O)cc1 (stereo not given)	none (no result: MsrA act, HTR2A ag, MsrA inh)
COC(=O)c1ccn(CSc2cc(Cl)ccc2Cl)n1	HTR2A ag 21 | OPRM1 ag 0.6 | m5-HT2A ag conf inactive
CC[C@]12c3[nH]c4ccccc4c3CCN1C(=O)C(CC(=O)NCc1cccc(C(F)(F)F)c1)C[C@@H]2C(=O)N1CCN(C(=O)c2ccco2)CC1 (stereo not given in full)	HTR2A ag 21.6 | OPRM1 ag inactive | m5-HT2A ag conf inactive
Cc1nc2c(nnn2Cc2c(Cl)cccc2Cl)c(=O)[nH]1	HTR2A ag 18.6 | OPRM1 ag inactive | m5-HT2A ag conf inactive
O=C(Nc1ccncc1)c1cc(-c2cccc(Br)c2)nc2ccccc12	HTR2A ag 15 | OPRM1 ag 3.7 | m5-HT2A ag conf inactive
COc1cccc(NC(=O)c2ccc(CN3CCN(c4ccccc4)CC3)cc2)c1	HTR2A ag 33 | OPRM1 ag inactive | m5-HT2A ag conf 60
Nc1[nH]c(C(=O)c2ccccc2)c(-c2ccc(Cl)c(F)c2)c1C(=O)c1c[nH]c2ccccc12	none (no result: MsrA act, HTR2A ag)
C#CCN(C[C@H]1[C@H](OC(=O)NCc2ccccc2)[C@H](OC(=O)NCc2ccccc2)C[C@H]2C(=O)N(c3ccccc3)C(=O)[C@@H]12)S(=O)(=O)c1ccc(C)cc1	none
O=C(CSc1nc2ccccc2n1Cc1ccccc1)NN=C/C=C/c1ccccc1	none (no result: MsrA act, HTR2A ag, MsrA inh)
CCOc1ccccc1CN1CCNC(=O)C1CC(=O)NCCN1CCOC1=O (stereo not given)	HTR2A ag 15 | OPRM1 ag inactive | m5-HT2A ag conf inactive
COC(=O)[C@]12C[C@H](CC(=O)NCCCN3CCCC3=O)C(=O)N(Cc3cccc4ccccc34)C1=C[C@H](COCc1ccccc1)O[C@@H]2C	none (no result: MsrA act, HTR2A ag, MsrA inh)
CCC(C)(C)C(=O)N1CCc2cc(S(=O)(=O)N(C)Cc3ccco3)ccc21	none (no result: MsrA act, HTR2A ag, MsrA inh)
